Assay outcomes (PubChem BioAssay)
EPAC1 ag val = validation of human EPAC1 agonists; O95398; EPAC1 Rap1b BODIPY-GDP exchange, fluorescence; Potency, µM, hits mostly activators; actives 1% (n = 16,000); also: nearly all actives have a fitted effect of over 70% in size
EPAC2 antag = human EPAC2 antagonism, validation; EPAC2 Rap1B BODIPY-GDP exchange, fluorescence; Potency, µM (titrated, usually from 112 µM), usual class: inhibitors; actives 1.7% (n = 16,000); AID 1645886; also: nearly all actives have a fitted effect of over 40% in size
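Fluorescent exchange read-out: 100 nM EPAC2 with 250 nM RAP1B–BODIPY-GDP and 50 uM GDP; BODIPY-GDP release lowers fluorescence. Read at 480/540 nm every 5 min for 30 min at room temperature; normalized to 6.5 mM cAMP.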
Hits are given with their value; n = inactive; u = inconclusive; ! = a repeat was not active. Shown are actives, neighbours in structure and some others; about 2.9% of the full set was active somewhere. Calls follow the shape of the dose curve; as a rule, active = well fitted curve in the direction sought with a large enough effect; inconclusive = small, poorly fitted or top-dose-only effect, or another doubt; inactive = no such curve, though single readings can be large; an effect the other way counts as inactive or inconclusive.

SMILES	EPAC1 ag val	EPAC2 antag
CC1(C)[C@@H](OC(=O)CCC(=O)O)CC[C@]2(C)[C@H]3C(=O)C=C4[C@@H]5C[C@@](C)(C(=O)O)CC[C@]5(C)CC[C@@]4(C)[C@]3(C)CC[C@@H]12	n	3.98µM
COC(=O)C1CCCCN1Cc1nc(N2CCCN(C(C)=O)CC2)c2ccccc2n1 (stereo not drawn)	n	n
O=c1c(-c2ccccc2)nc2cnc(N3CCOCC3)nc2n1-c1ccccc1	n	n
COC(=O)/C=C/C(C)=C/C=C/C(C)=C/C=C/C=C(C)/C=C/C=C(C)/C=C/C(=O)O	n	n
COc1ccc2c(c1)-c1nc(-n3ncc(C(=O)NC[C@@H]4CCCN5CCCC[C@H]45)c3C)ncc1CC2	n	n
Nc1c(N=Nc2ccc(-c3ccc(N=Nc4cc(S(=O)(=O)O)c5ccccc5c4N)cc3)cc2)cc(S(=O)(=O)O)c2ccccc12	n	39.8µM
Cc1cc2nc(N3CCCN(Cc4cccn4-c4ncccn4)CC3)nc(C)c2cc1C	n	n
COc1ccc(SC[C@H](Cc2ccccc2)N2CC[C@@H](C)CCC2=O)cc1	n	40µM
CCCCCCCCCCCCCCCC(=O)O[C@H]1[C@@H](O)[C@@H](O)[C@@H]([C@H](NC(=O)[C@@H]2C[C@@H](CCC)CN2C)[C@H](C)Cl)O[C@@H]1SC	n	n
NC(=NCCCCCCN=C(N)/N=C(\N)Nc1ccc(Cl)cc1)/N=C(\N)Nc1ccc(Cl)cc1	n	79.4µM!
COc1ccccc1N1CCN(c2nc(CNC(=O)c3ccccc3F)nc3ccccc23)CC1	n	u
Cc1ccn(CCC(=O)NCC2Cc3cc(Cl)cc(-c4ccc5[nH]ccc5c4)c3O2)n1 (stereo not drawn)	n	n
COc1ncc2nc(-c3cccs3)c(=O)n(CCC#N)c2n1	n	n
CCC(CN)CC(C)CCNCC(O)CNCC(C)CC(CC)CN (stereo not drawn)	n	n
COC(=O)[C@H]1[C@H]2C[C@@H]3c4[nH]c5cc(OC)ccc5c4CCN3C[C@H]2C[C@@H](OC(=O)COc2ccc(OC)cc2)[C@@H]1OC	n	n
CC1=C(CC(=O)O)c2cc(F)ccc2/C1=C\c1ccc(S(C)(=O)=O)cc1	n	n
Cc1nc(C)c(C(=O)NCc2nc(-c3cccc(NC(=O)c4ccccn4)c3)oc2C)s1	n	n
N#CCCn1c(=O)c(-c2ccccc2)nc2cnc(Nc3ccccc3)nc21	n	n
COc1ncc2ncc(=O)n(Cc3cccs3)c2n1	n	n
CN(C)c1ncc2ncc(=O)n(Cc3cccs3)c2n1	n	45µM
COc1cc(OC)c(OC)cc1CN1CCOc2ccc(CN3CCN(C(C)=O)CC3)cc2C1	n	n
CCCCOCCOCCOCc1cc2c(cc1CCC)OCO2	n	50µM!
Cc1cnc(SCc2ccccn2)nc1C1CCCN(C(=O)c2ccc3c(c2)OCO3)C1 (stereo not drawn)	n	n
CN=C(N)NC(=O)Nc1c(C)cccc1C	n	n
O=c1c(-c2ccc(Cl)cc2)nc2cncnc2n1Cc1ccccc1	u	n
SMILES	EPAC1 ag val	EPAC2 antag
CO[C@@H]1[C@@H](O[C@@H]2O[C@H](C)[C@@H](O[C@H]3C[C@@](C)(O)[C@@H](O)[C@H](C)O3)[C@H](N(C)C)[C@H]2O)[C@@H](CC=O)C[C@@H](C)[C@@H](O[C@@H]2CC[C@H](N(C)C)[C@@H](C)O2)/C=C/C=C/C[C@@H](C)OC(=O)C[C@H]1OC(C)=O	n	n
Cc1[nH]c2ccccc2c1/C=C/c1cnc2ccccc2n1	n	n
Oc1cc(O)c2c(c1)O[C@H](c1ccc(O)c(O)c1)[C@@H](O)C2	n	n
CN(C)CCC=C1c2ccccc2COc2ccccc21	n	n
CCCCCCCCCC[n+]1ccc(/C=C/c2c[nH]c3ccccc23)c2ccccc21	n	n
COc1ccc2c(c1)-c1nc(-n3ncc(C(=O)N(C)CC4CCCN(C)C4)c3C)ncc1CC2 (stereo not drawn)	n	n
CCOC(=O)Oc1c(OC)cc(C(=O)O[C@@H]2C[C@@H]3CN4CCc5c([nH]c6cc(OC)ccc56)[C@H]4C[C@@H]3[C@H](C(=O)OC)[C@H]2OC)cc1OC	31.6µM!	n
Cc1cc(-c2ccc(N=Nc3ccc4c(S(=O)(=O)O)cc(S(=O)(=O)O)c(N)c4c3O)c(C)c2)ccc1N=Nc1ccc2c(S(=O)(=O)O)cc(S(=O)(=O)O)c(N)c2c1O	n	31.6µM!
NC(N)=NCC1COC2(CCCCC2)O1 (stereo not drawn)	n	n
COc1cc(C)c(/C=C/C(C)=C/C=C/C(C)=C/C(=O)O)c(C)c1C	n	25.1µM!
Cc1cccc(C)c1NC(=O)C(C)N (stereo not drawn)	89.1µM!	n
Cc1oc(-c2ccccc2NC(=O)C2CCC2)nc1CNC(=O)c1ccc(C#CC(C)(C)O)cc1	n	u
COc1ccc(/C=C/C(=O)c2ccc(O)cc2O)cc1	n	n
CC(=C\c1ccccc1)/C=C1/SC(=S)N(CC(=O)O)C1=O	n	u
Clc1ccccc1C(c1ccccc1)(c1ccccc1)n1ccnc1	u	11.2µM!
COCCn1c(=O)c(-c2cccs2)nc2cnc(N3CCOCC3)nc21	112µM	n
Clc1ccccc1-c1nccc(-n2ccnc2)n1	n	n
Cc1ccc(SC[C@H](Cc2ccccc2)N2CC[C@@H](C)CCC2=O)cc1	n	u
CC(=O)[C@]1(O)Cc2c(O)c3c(c(O)c2[C@@H](O[C@H]2C[C@H](N)[C@H](O)[C@H](C)O2)C1)C(=O)c1ccccc1C3=O	40µM	n
CC(C)C[C@@H](COc1ccccc1)N1CCN(CCc2ccccc2)CCC1=O	n	31.6µM
COc1cccc(C2(CC(=O)N3CCN(c4nonc4C)CC3)CC(=O)N(C3CCCC3)C2=O)c1 (stereo not drawn)	n	n
O=c1c(-c2ccc(Cl)cc2)nc2cncnc2n1Cc1ccccc1Cl	112µM	n
CO[C@@H]1[C@@H](O[C@@H]2O[C@H](C)[C@@H](O[C@H]3C[C@@](C)(O)[C@@H](OC(=O)CC(C)C)[C@H](C)O3)[C@H](N(C)C)[C@H]2O)[C@@H](CC=O)C[C@@H](C)C(=O)/C=C/C2OC2C[C@@H](C)OC(=O)C[C@H]1OC(C)=O (stereo partly drawn)	n	n
Cc1cc2nc3c(=O)[nH]c(=O)nc-3n(C[C@H](O)[C@H](O)[C@H](O)COP(=O)(O)OP(=O)(O)OC[C@H]3O[C@@H](n4cnc5c(N)ncnc54)[C@H](O)[C@@H]3O)c2cc1C	112µM	n
COc1cc(O)c(C(=O)/C=C/c2ccc(OC)c(O)c2)c(OC)c1	100µM	n
SMILES	EPAC1 ag val	EPAC2 antag
Cc1cnc(C)c(-c2ccc(F)c3c2OC(CNC(=O)/C=C/c2cccs2)C3)n1 (stereo not drawn)	n	n
Cc1cccc2c(Nc3ccc4c(c3)OCO4)nc(CN3CCC(N4CCCCC4)CC3)nc12	n	n
Cc1c(C(=O)NCc2nccs2)cnn1-c1ncc2c(n1)-c1ccccc1CC2	n	n
O=c1c(-c2cc(F)cc(F)c2)nc2cnc(N3CCOCC3)nc2n1Cc1cccs1	n	n
CN(C)c1ncc2nc(-c3cccs3)c(=O)n(CCC#N)c2n1	100µM	n
O=c1c(O)cc(C2Oc3cc(O)cc(O)c3CC2O)cc2c(C3Oc4cc(O)cc(O)c4CC3O)cc(O)c(O)c12 (stereo not drawn)	n	20µM
